Source: PubChem (National Center for Advancing Translational Sciences (NCATS))
SW480 rerep: induces DNA re-replication in SW480 colon adenocarcinoma cells; Potency, µM (top dose mostly 46.1 µM), for the others: top-dose re-replication activation, hits mostly activators; SW480 DNA re-replication, Hoechst DNA content imaging, 48 h; 340,000 tested, 1.8% active; AID 624297; note: potency is the fitted concentration of half-maximal effect; % of control where 0% means no effect; nearly all actives have a fitted effect of over 55% in size
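Image-based read-out: total Hoechst fluorescence of nuclei (405 nm excitation, 500-530 nm emission), with hits raising the fraction of high-intensity nuclei. SW480 colon cells incubated 48 hr with compounds at 37 C.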
PINK1 modulator: modulators of PINK1 expression. PINK1 immunofluorescence, high-content cytometry, 24 h. Potency, µM (series often up to 76.6 µM), for inactives: top-dose activation (PINK1 increase), most hits filed as activators. 410,000 tested, 0.2% active; active = well fitted activation curve with a large enough effect; inconclusive = small, poorly fitted or top-dose-only effect; cell line not stated here; note: potency is the fitted concentration of half-maximal effect; % of control where 0% means no effect; nearly all actives have a fitted effect of over 65% in size
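Stable cell line treated 24 h with compounds at 5 concentrations (CCCP controls), then fixed and immunostained for PINK1 plus nuclear and cell stains; PINK1 immunofluorescence quantified by laser-scanning microplate cytometry.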
IL1B secr inh: inhibitors of inflammasome signaling (IL-1 beta secretion); THP-1 LPS/ATP IL-1B secretion, AlphaLISA, 16 h; stronger effect = lower value; activity change, % at 57.5 µM; 360,000 tested, 4.7% active; in the data active = activity change below about -50%; inconclusive = mostly about -30% to -49%; note: % is set by controls: 0 for no effect and ±100 for the full control effect
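THP-1 cells pretreated 1 hr with compounds (up to 57.5 uM final), then stimulated with LPS (250 ng/mL final) plus ATP (1.25 mM final); secreted IL-1B measured by AlphaLISA after 16 hr, decreased signal indicating inhibition.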
S2 tox: cell viability loss in ATXN counter-screen. S2 cells (HEK-293 line with an ATXN2-luciferase reporter) viability, CellTiter-Fluor protease fluorescence, 24 h. Potency, µM (series often up to 56.7 µM), usual class: cytotoxic. 400,000 tested, 0.49% active. AID 651635; note: potency is the fitted concentration of half-maximal effect; nearly all actives have a fitted effect of over 40% in size
ATXN2 expr inh: reduces ATXN2 reporter expression in HEK-293 cells; HEK-293 ATXN2-luciferase reporter, luminescence, 24 h; Potency, µM (titrated, usually from 57 µM), without a hit: at the highest dose activity change, negative = inhibition, most hits filed as inhibitors; 360,000 tested, 0.72% active; note: potency is the fitted concentration of half-maximal effect; % is set by controls: 0 for no effect and ±100 for the full control effect; nearly all actives have a fitted effect of over 55% in size
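ATXN2-luciferase reporter cells (luciferase flanked by upstream and downstream ATXN2 gene portions) were treated 24 h at 37 °C with compounds at up to 57 uM. SteadyGlo luminescence gave expression; GF-AFC fluorescence gave viability.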
MCF10A rereplic: inducers of DNA re-replication in MCF 10A breast cells. Potency, µM (doses to about 46.1 µM), for inactives: top-dose activity, positive = re-replication, most hits filed as activators. MCF 10A DNA re-replication, Hoechst nuclear intensity, 48 h. AID 624296. 350,000 tested, 2.9% active; note: potency is the fitted concentration of half-maximal effect; % of control where 0% means no effect; nearly all actives have a fitted effect of over 50% in size
* = called active by the depositor; i = inactive; ? = inconclusive; nt = no result given; [ ] = dose if it differs, or a comment. Only some compounds are listed: those with a hit (about 7.1% of all), similar ones and a draw of the others. Unless noted, calls come from the whole dose curve; as a rule, active = well fitted curve in the direction sought with a large enough effect; inconclusive = small, poorly fitted or top-dose-only effect, or another doubt; inactive = no such curve, though single readings can be large; an effect the other way counts as inactive or inconclusive.

SMILES | SW480 rerep | PINK1 modulator | IL1B secr inh | S2 tox | ATXN2 expr inh | MCF10A rereplic
COc1ccc(OCC(=O)OCc2cc(=O)n3nc(C4CC4)sc3n2)cc1 | nt | -1% | nt | i | -9% | nt
NC(=S)NN=C1c2ccccc2-c2ccccc21 | -19% | 0% | -15 | 1.4µM* | nt | -1%
Cc1ccc(S(=O)(=O)N2CCN(c3nc(-n4c(=O)[nH]c5ccccc54)nc4ccccc34)CC2)cc1 | nt | 0% | nt | nt | nt | nt
Cc1ccc(C(=O)c2coc3ccc(O)c(CN4CCN(C)CC4)c23)cc1 | ? | -1%[38.3 µM] | -54* | ? | -19% | ?
Cc1ccc(Cc2c(-c3ccc(F)cc3)nc3cc(C)ccn23)cc1 | nt | 2% | -11 | 28µM* | -26% | nt
CCn1c(/C=C/c2ccccc2)nc2ccccc2c1=O | -15% | 3% | -23 | i | -3% | 5%
COC(=O)c1ccc(C)c(NS(=O)(=O)c2ccc(OC)cc2)c1 | 0.26µM* | 5% | 0 | ? | 0% | ?
CCOC(=O)c1sc2nc3c(SCCC(=O)O)cc(C(=O)c4cc(OC)ccc4O)cn3c(=O)c2c1C | 2.6µM* | 3% | 10 | ? | nt | ?
Cc1cccc(N2CCN(C(=O)c3ccc4ncsc4c3)CC2)c1C | 10µM* | 4% | 12 | i | 16% | 9.2µM*
O=C(NN=C1c2ccccc2-c2ccccc21)c1ccccc1 | ? | 3% | -12 | i | -11% | 29%
O=C(NCCNC(=O)c1ccc(-c2cccc(Cl)c2)o1)c1cnccn1 | nt | 3% | -12 | i | nt | nt
CCCn1c(SCC(=O)N2CCc3ccccc32)n[nH]c1=O | -9% | 1% | 34 | i | 17% | 2%
COc1ccc(-c2nc(C#N)c(N3CCCCC3)o2)cc1 | 7% | 2% | -11 | nt | -23% | 9%
CCn1c(N)[n+](CC(=O)Nc2ccc(SC(F)F)cc2)c2ccccc21 | ? | -1% | -97* | i | ? | ?
COC(=O)c1ccc(Nc2c([N+](=O)[O-])ccc3nonc23)cc1 | -4% | 14µM* | -6 | i | 5% | -5%
COc1cc(OC)nc(O[C@H](C(=O)O)C(OC)(c2ccccc2)c2ccccc2)n1 | nt | nt | nt | i | 8% | nt
CCOc1ccc(NC(=O)CC2C(=O)N(c3ccc(Cl)cc3)C(=O)N2Cc2cccs2)cc1 (centres undefined) | nt | 4% | nt | nt | nt | nt
CC(Nc1c([N+](=O)[O-])c(=O)oc2ccccc12)C(Cl)c1ccccc1 (centres undefined) | ? | -2% | -67* | i | -10% | ?
Cc1cc(C(=O)Nc2nc3ccc(Cl)cc3s2)nn1C | 6.5µM* | 4% | nt | i | 10% | 0%
O=C1c2cccc3c([N+](=O)[O-])ccc(c23)C(=O)N1CCc1ccccn1 | ? | 6% | -21 | i | 13% | 5%
O=C(NCc1ccco1)c1ccc(COc2cccc3ccccc23)cc1 | ? | 5% | -60* | i | -12% | -6%
O=c1oc2cc(O)ccc2cc1S(=O)(=O)c1ccccc1 | 2% | 0% | -1 | nt | nt | 2.6µM*
CC1CCCCN1C(=O)CCC(=O)Nc1nnc(C(F)(F)F)s1 (centres undefined) | ? | 0% | 29 | i | nt | 23µM*
COc1ccc(CN2C(=O)c3cccc4cccc2c34)cc1F | ? | 0% | -6 | i | -19% | 21µM*
CCOc1ccc(N(CC(=O)Nc2ccc(OC)cc2)C2=NC3CS(=O)(=O)CC3S2)cc1 (centres undefined) | -19% | 2% | -58* | i | -4% | 11%
SMILES | SW480 rerep | PINK1 modulator | IL1B secr inh | S2 tox | ATXN2 expr inh | MCF10A rereplic
CCn1c(SCC(=O)N/N=C/c2ccc(C)s2)nc2ccccc21 | ? | 6% | 9 | ? | -12% | 13µM*
Cc1ccc(NC(=O)Cn2nnc(-c3ccccc3NC(=O)c3cccs3)n2)cc1 | 3.7µM* | 2% | 9 | ? | -30% | 6.5µM*
O=C(CC1NCCc2ccccc21)Nc1ccc(Oc2ccccc2)cc1 (centres undefined) | ? | -2% | -153* | i | -22% | ?
CCn1c2ccccc2c2cc(NC(=O)CSc3nnc(-c4ccc(OC)c(OC)c4)n3N)ccc21 | -18% | nt | 25 | nt | nt | 0%
O=C(Cn1c2[n+](c3ccc(C(F)(F)F)cc31)CCCCC2)Nc1ccc(Br)cc1 | -5% | 1% | 0 | i | nt | 3%
Cc1ccc(C(=O)c2c3ccc(C(F)(F)F)cc3[n+]([O-])n2CCCN)cc1 | 17% | 8% | -53* | ? | 9% | -6%
COc1cc(OC)c(NC(=O)Cn2c(=O)nc(-c3ccccc3)c3ccccc32)cc1Cl | nt | 0% | nt | i | 10% | nt
CC(=O)Nc1ccc(-c2csc(Nc3cc(C)ccn3)n2)cc1 | 0% | 0% | -104* | ? | -5% | 12%
COc1ccc(CCN2C(=S)N(C)C(=O)C2CC(=O)Nc2ccc(OC)cc2)cc1 (centres undefined) | ? | -1% | -4 | i | 4% | -5%
CC(C)c1ccccc1OCCCCCNCCO | 1% | -2%[38.3 µM] | -54* | i | -11% | ?
COc1ccc(Cc2ccccc2C(=O)O)cc1 | -6% | -1% | 1 | i | 7% | -3%
O=C(NCc1ccccc1Cl)c1ccc2c(c1)N(Cc1ccccc1)C(=O)c1ccccc1S2 | nt | 1% | nt | nt | nt | nt
O=C(c1ccco1)N1CCN(C(=O)c2cccs2)CC1 | 6.5µM* | -3%[38.3 µM] | 0 | i | 1% | 1.8µM*
COc1ccc2oc(C(=O)NCc3ccccc3CN3CCCC3)c(C)c2c1 | -4% | 1% | -22 | i | nt | 12%
COc1ccc2c(c1OC)C(=O)N1c3cccc(Cl)c3C(=O)OC21 (centres undefined) | 0.65µM* | 5%[38.3 µM] | -9 | i | -10% | 1.3µM*
Cc1[nH]c2ccc(C(=O)OC(C)C(=O)N(C)c3ccccc3)cc2c1C (centres undefined) | 3% | 3% | -15 | i | -4% | 15%
COc1ccc(/C=C/C(=O)Nc2ccc(-c3nnc4n3CCCCC4)cc2)c(OC)c1 | 0% | -2% | -53* | i | -9% | 8%
CCCOc1ccc(C2C(=O)N(C3CCCCCC3)CC(=O)N2Cc2ccc(OC)cc2)cc1OC (centres undefined) | nt | 2% | nt | nt | nt | nt
CN(C)S(=O)(=O)c1cccc(C(=O)N(Cc2ccc(F)cc2)Cc2ccco2)c1 | 2% | -1% | -10 | i | -13% | 3%
CC(=O)O[C@@H]1[C@H]2[C@@H](C[C@@H](C)[C@@H]3C=CC(=O)[C@@]13C)OC(=O)[C@@H]2C | -30%[9.22 µM] | 1% | ? | i | -2% | -43%
CCOC(=O)c1cc(C)n(CC2CCC(C(=O)Nc3ccc(C(C)=O)cc3)CC2)c1C (centres undefined) | nt | -1% | nt | nt | nt | nt
